Calls of active or inactive are those of the source.
Experiments:
[1] = E. coli DRC41 culture turbidity changes, primary screen, E. coli filamentation inducer project, strain DRC41, OD650, 48 h (AID 1152);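 also: E. coli MC1000 strain DRC41 lacking acrAB efflux pump and sulA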; conditions: E. coli DRC41 (acrAB sulA), higher = more signal, called active from +8 up or from −8 down
[2] = small-molecule binders of probe aLefty1, primary screen, biochemical, small-molecule microarray, 635/667 nm fluorescence (AID 1153); conditions: higher = more signal;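 also: score merges spot fluorescence with signal-to-noise ratio from the scanned slide images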
[3] = PSAC antagonists in infected red cells, primary screen, cell-based, P. falciparum Indochina, OD700, 1 h (AID 1154); conditions: P. falciparum Indochina infected RBC osmotic lysis, higher = more signal, called active from +8 up or from −8 down
[4] = PSAC antagonists in infected red cells, primary screen, cell-based, P. falciparum Indochina, OD700, 2 h (AID 1155);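 also: lysis reports solute entry through the parasite surface anion channel PSAC; channel blockers reduce lysis of infected cells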; conditions: P. falciparum Indochina infected erythrocytes, osmotic lysis OD700; higher = more signal, called active from +8 up or from −8 down
[5] = osmotic lysis modulators in infected erythrocytes, primary screen, PSAC antagonist project, cell-based, P. falciparum Indochina, OD700, 3 h (AID 1156); conditions: higher = more signal, called active from +8 up or from −8 down
[6] = PSAC antagonists in infected red cells, primary screen, cell-based, P. falciparum Indochina, OD700, 18 h (AID 1157); conditions: P. falciparum Indochina infected erythrocytes, osmotic lysis OD700, 18 h; higher = more signal, called active from +8 up or from −8 down
[7] = modulators of S6 phosphorylation in cells, primary screen, cell-based, A549, cytoblot, luminescence, serum-stimulated (AID 1158); conditions: A549 phospho-S6 cytoblot, 5 h, higher = more signal;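 also: serum-stimulated A549 lung adenocarcinoma cells; signal is phosphorylated S6 detected by cytoblot immunostaining with HRP secondary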
[8] = molecular target: NADPH oxidase 2 (Homo sapiens) (UniProt P04839); assay: NOX2-dependent H2O2 signal modulators, primary screen, NOX inhibitor project, cell-based, HEK293-NOX2, PMA-stimulated, Amplex Red fluorescence (AID 1159); conditions: 45 min, higher = more signal, called active from +8 up or from −8 down; also: test concentration not given here
[9] = molecular target: NADPH oxidase 4 (Homo sapiens) (UniProt Q9NPH5); assay: NOX4-dependent H2O2 signal modulators, primary screen, NOX inhibitor project, cell-based, HEK293-NOX4, tetracycline-induced, Amplex Red fluorescence (AID 1160); conditions: 45 min, higher = more signal, called active from +8 up or from −8 down
[10] = molecular target: NADPH oxidase 5 (Homo sapiens) (UniProt Q96PH1); assay: NOX5-dependent H2O2 signal modulators, primary screen, NOX inhibitor project, cell-based, HEK293-NOX5, Amplex Red fluorescence (AID 1161); conditions: HEK293-NOX5, ionomycin, 45 min, higher = more signal
[11] = A549 cell viability effects, profiling panel, calcein-AM fluorescence, 48 h, basal (AID 1162); conditions: higher = more signal; also: test concentration not given here
[12] = adipocyte viability effects, profiling panel, cell-based, 3T3-L1 adipocytes, calcein-AM fluorescence, 48 h, basal (AID 1163); conditions: 3T3-L1 adipocytes viability, higher = more signal; also: test concentration not given here
[13] = HepG2 cell viability effects, profiling panel, calcein-AM fluorescence, 48 h, basal (AID 1164); conditions: higher = more signal; also: test concentration not given here
[14] = MM1S cell viability effects, profiling panel, calcein-AM fluorescence, 48 h, basal (AID 1165); conditions: higher = more signal;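 also: viability of MM1S multiple myeloma cells under basal unstimulated conditions; test concentration not given here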
[15] = basal RPMI8226 viability, no added stimulus, profiling panel, cell-based, calcein-AM fluorescence, 48 h, PK04 Diversity Set (AID 1166); conditions: RPMI8226 myeloma viability, higher = more signal;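 also: cells grown under basal conditions without added stimulus; test concentration not given here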
[16] = basal HepG2 mitochondrial membrane potential changes, profiling panel, cell-based, JC-1 fluorescence, 24 h, 100 nL compound (AID 1167); conditions: higher = more signal; also: test concentration not given here
[17] = basal 3T3-L1 adipocyte mitochondrial potential changes, profiling panel, cell-based, JC-1 fluorescence, 3T3-L1 adipocytes, 24 h, 100 nL compound (AID 1168); conditions: JC-1 mitochondrial fluorescence, higher = more signal, called active from +8 up or from −8 down; also: test concentration not given here
[18] = basal RPMI8226 mitochondrial membrane potential changes, profiling panel, cell-based, JC-1 fluorescence, 24 h, 100 nL compound (AID 1169); conditions: RPMI8226 myeloma, JC-1 mitochondrial potential fluorescence, higher = more signal; also: test concentration not given here
[19] = basal MM1S mitochondrial membrane potential changes, profiling panel, cell-based, JC-1 fluorescence, 24 h, 100 nL compound (AID 1170); conditions: higher = more signal; also: test concentration not given here
[20] = A549 lung cancer cell viability effects, profiling panel, resazurin fluorescence, 24 h, PK04 Diversity Set (AID 1171); conditions: higher = more signal, called active from +8 up or from −8 down; also: test concentration not given here

Sequence of NADPH oxidase 4 (Homo sapiens) (Q9NPH5 whole entry, looked up): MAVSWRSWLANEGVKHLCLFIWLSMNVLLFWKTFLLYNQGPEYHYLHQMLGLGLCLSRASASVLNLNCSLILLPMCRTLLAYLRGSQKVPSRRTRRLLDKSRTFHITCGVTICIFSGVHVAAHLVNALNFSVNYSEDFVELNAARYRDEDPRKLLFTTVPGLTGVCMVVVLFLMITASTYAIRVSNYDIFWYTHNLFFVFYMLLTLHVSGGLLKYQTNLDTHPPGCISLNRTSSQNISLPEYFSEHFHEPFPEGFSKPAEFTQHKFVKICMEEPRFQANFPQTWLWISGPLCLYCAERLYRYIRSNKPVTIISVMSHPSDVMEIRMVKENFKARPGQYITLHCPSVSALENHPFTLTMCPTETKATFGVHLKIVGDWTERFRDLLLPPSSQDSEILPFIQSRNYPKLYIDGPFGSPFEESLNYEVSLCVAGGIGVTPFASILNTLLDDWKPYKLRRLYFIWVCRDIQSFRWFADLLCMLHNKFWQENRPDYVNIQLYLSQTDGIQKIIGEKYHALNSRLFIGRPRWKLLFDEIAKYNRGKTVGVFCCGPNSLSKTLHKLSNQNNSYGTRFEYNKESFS
Sequence of NADPH oxidase 5 (Homo sapiens) (Q96PH1 whole entry, looked up): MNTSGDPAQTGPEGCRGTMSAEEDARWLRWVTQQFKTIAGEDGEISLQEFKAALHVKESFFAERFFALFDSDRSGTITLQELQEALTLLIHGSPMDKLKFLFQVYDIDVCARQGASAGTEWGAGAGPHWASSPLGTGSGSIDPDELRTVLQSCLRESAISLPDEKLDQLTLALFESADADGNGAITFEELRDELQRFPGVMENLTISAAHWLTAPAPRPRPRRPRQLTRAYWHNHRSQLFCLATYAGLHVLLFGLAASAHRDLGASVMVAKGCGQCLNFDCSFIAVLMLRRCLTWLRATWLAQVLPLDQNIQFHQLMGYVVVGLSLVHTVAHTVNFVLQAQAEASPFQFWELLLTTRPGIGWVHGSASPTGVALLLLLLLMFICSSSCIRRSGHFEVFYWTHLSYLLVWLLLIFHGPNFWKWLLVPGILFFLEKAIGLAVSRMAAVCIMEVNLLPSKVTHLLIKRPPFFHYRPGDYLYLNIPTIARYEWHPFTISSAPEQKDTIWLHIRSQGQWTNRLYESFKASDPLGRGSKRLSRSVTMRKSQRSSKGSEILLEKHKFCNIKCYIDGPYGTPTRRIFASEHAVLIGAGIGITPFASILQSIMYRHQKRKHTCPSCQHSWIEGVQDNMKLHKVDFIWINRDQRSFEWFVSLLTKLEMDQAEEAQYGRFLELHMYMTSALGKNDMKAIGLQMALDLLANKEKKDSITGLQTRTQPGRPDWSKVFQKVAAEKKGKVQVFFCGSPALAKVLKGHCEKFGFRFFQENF
Sequence of NADPH oxidase 2 (Homo sapiens) (P04839 whole entry, looked up): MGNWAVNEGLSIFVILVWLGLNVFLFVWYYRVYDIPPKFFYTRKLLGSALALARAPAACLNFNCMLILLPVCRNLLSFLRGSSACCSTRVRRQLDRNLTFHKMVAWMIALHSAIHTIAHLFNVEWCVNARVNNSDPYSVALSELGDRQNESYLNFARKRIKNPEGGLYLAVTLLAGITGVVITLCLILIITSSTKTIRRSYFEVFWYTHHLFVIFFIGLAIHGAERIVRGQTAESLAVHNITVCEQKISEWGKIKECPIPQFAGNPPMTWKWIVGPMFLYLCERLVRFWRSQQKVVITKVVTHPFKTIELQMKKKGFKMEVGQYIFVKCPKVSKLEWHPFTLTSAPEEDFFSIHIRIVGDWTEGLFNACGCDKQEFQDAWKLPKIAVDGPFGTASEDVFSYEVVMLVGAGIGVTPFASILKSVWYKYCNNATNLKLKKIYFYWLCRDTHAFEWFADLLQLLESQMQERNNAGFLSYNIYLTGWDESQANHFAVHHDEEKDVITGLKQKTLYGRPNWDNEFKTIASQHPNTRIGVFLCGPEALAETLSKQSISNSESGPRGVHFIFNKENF

SMILES: COCCOC(=O)N1C(=O)[C@@]2(c3cc(C#CC4(O)CCCCCC4)ccc31)[C@H](C(=O)Nc1nc3ccccc3s1)[C@H]1C(=O)O[C@H](c3ccccc3)[C@H](c3ccccc3)N1[C@@H]2c1ccc(OCCO)cc1
- z-score [1]: 0.197 (inactive)
- composite z-score [2]: 0.411
- z-score [3]: 2.97 (inactive)
- z-score [4]: 2.39 (inactive)
- z-score [5]: 1.73 (inactive)
- z-score [6]: 2.27 (inactive)
- z-score [7]: 0.481
- z-score [8]: 0.566 (inactive)
- z-score [9]: -0.595 (inactive)
- z-score [10]: 0.0214
- z-score [11]: -0.593
- z-score [12]: 1.47
- z-score [13]: -0.15
- z-score [14]: -1.83
- z-score [15]: -2.56
- z-score [16]: -3.3
- z-score [17]: -0.438 (inactive)
- z-score [18]: -0.635
- z-score [19]: -1.18
- z-score [20]: 0.566 (inactive)

SMILES: C=CCC(OC(C)=O)[C@@H]1[C@@H](N(Cc2ccc(-c3cccc(C(F)(F)F)c3)o2)C(=O)c2cccc3ccccc23)c2cc(OCCCO)ccc2N1C(=O)Cc1ccc2ccccc2c1 (stereo not given in full)
- z-score [1]: -0.599 (inactive)
- composite z-score [2]: -0.147
- z-score [3]: 0.877 (inactive)
- z-score [4]: -0.397 (inactive)
- z-score [5]: 1.31 (inactive)
- z-score [6]: -0.449 (inactive)
- z-score [7]: 0.359
- z-score [8]: -2.15 (inactive)
- z-score [9]: -0.933 (inactive)
- z-score [10]: -1.04
- z-score [11]: -0.285
- z-score [12]: 0.784
- z-score [13]: -0.0575
- z-score [14]: -0.564
- z-score [15]: -2.04
- z-score [16]: 1.1
- z-score [17]: -0.62 (inactive)
- z-score [18]: -0.0209
- z-score [19]: -0.0374
- z-score [20]: -0.0845 (inactive)

SMILES: [N-]=[N+]=Nc1ccccc1C[C@]1(C(=O)N2CCCCC2)COC(c2ccc(OCCCO)cc2)=N1
- z-score [1]: 0.891 (inactive)
- composite z-score [2]: 0.371
- z-score [3]: 23.1 (active)
- z-score [4]: 9.64 (active)
- z-score [5]: 3.34 (inactive)
- z-score [6]: 1.77 (inactive)
- z-score [7]: -0.391
- z-score [8]: -4.46 (inactive)
- z-score [9]: -0.826 (inactive)
- z-score [10]: -1.79
- z-score [11]: -0.611
- z-score [12]: 0.761
- z-score [13]: -0.328
- z-score [14]: -3.52
- z-score [15]: -4.33
- z-score [16]: -0.676
- z-score [17]: 0.00722 (inactive)
- z-score [18]: -1.3
- z-score [19]: -2.03
- z-score [20]: 1.85 (inactive)

SMILES: OCC1C=C(/C=C/c2ccccc2)CN1Cc1ccccc1Br (stereo not given)
- z-score [1]: 0.785 (inactive)
- composite z-score [2]: 0.457
- z-score [3]: 6.56 (inactive)
- z-score [4]: 0.673 (inactive)
- z-score [5]: 1.17 (inactive)
- z-score [6]: 0.499 (inactive)
- z-score [7]: 0.0524
- z-score [8]: 0.887 (inactive)
- z-score [9]: -2.84 (inactive)
- z-score [10]: -0.691
- z-score [11]: -0.58
- z-score [12]: 1.21
- z-score [13]: 0.0668
- z-score [14]: -3.2
- z-score [15]: -3.64
- z-score [16]: 1.35
- z-score [17]: 0.401 (inactive)
- z-score [18]: -0.923
- z-score [19]: -1.87
- z-score [20]: -0.535 (inactive)

SMILES: CCOC(=O)C1=CC[C@@H](c2ccc(C(F)(F)F)cc2)N(S(=O)(=O)c2ccc(C)cc2)[C@H]1c1ccccc1
- z-score [1]: -0.734 (inactive)
- composite z-score [2]: 0.373
- z-score [3]: 1.62 (inactive)
- z-score [4]: 1.61 (inactive)
- z-score [5]: 0.84 (inactive)
- z-score [6]: 0.828 (inactive)
- z-score [7]: -0.356
- z-score [8]: 0.803 (inactive)
- z-score [9]: -0.658 (inactive)
- z-score [10]: -0.601
- z-score [11]: -0.664
- z-score [12]: -1.01
- z-score [13]: 0.0691
- z-score [14]: -2.36
- z-score [15]: -1.95
- z-score [16]: -1.59
- z-score [17]: 0.154 (inactive)
- z-score [18]: -1.11
- z-score [19]: -3.18
- z-score [20]: 0.138 (inactive)

SMILES: COc1ccc(C(=O)Nc2cccc(CN3C(=O)[C@]4(O[C@H](CCn5cc(CCO)nn5)[C@@H]([Si](C)(C)c5ccc(OC)cc5)[C@@H]4C)c4ccccc43)c2)cc1
- z-score [1]: -0.856 (inactive)
- composite z-score [2]: -0.0061
- z-score [3]: 6.78 (inactive)
- z-score [4]: 2.29 (inactive)
- z-score [5]: 0.155 (inactive)
- z-score [6]: 1.7 (inactive)
- z-score [7]: -0.815
- z-score [8]: -1.91 (inactive)
- z-score [9]: -0.0331 (inactive)
- z-score [10]: 2.87
- z-score [11]: -3.46
- z-score [12]: -0.42
- z-score [13]: -4.63
- z-score [14]: -2.47
- z-score [15]: -4.35
- z-score [16]: -2.18
- z-score [17]: 1.51 (inactive)
- z-score [18]: -0.46
- z-score [19]: -2.05
- z-score [20]: -6 (inactive)

SMILES: C#CCN(C/C=C/c1ccccc1)[C@H](CO)c1ccccc1
- z-score [1]: -1.3 (inactive)
- composite z-score [2]: -0.241
- z-score [3]: 6.86 (inactive)
- z-score [4]: 0.893 (inactive)
- z-score [5]: 0.0025 (inactive)
- z-score [6]: 0.305 (inactive)
- z-score [7]: -0.617
- z-score [8]: 0.403 (inactive)
- z-score [9]: 0.04 (inactive)
- z-score [10]: -3.98
- z-score [11]: -1.94
- z-score [12]: -0.27
- z-score [13]: -1.76
- z-score [14]: -2.02
- z-score [15]: -1.96
- z-score [16]: -2.74
- z-score [17]: -0.471 (inactive)
- z-score [18]: -0.746
- z-score [19]: 0.0614
- z-score [20]: -0.96 (inactive)

SMILES: COCCOC(=O)N1C(=O)[C@@]2(c3cc(C#CC4=CCCCC4)ccc31)[C@H](c1ccc(OCCO)cc1)N1[C@H](c3ccccc3)[C@H](c3ccccc3)OC(=O)[C@H]1[C@@H]2C(=O)N1CCc2cc(OC)c(OC)cc2C1
- z-score [1]: 1.8 (inactive)
- composite z-score [2]: 0.26
- z-score [3]: 3.15 (inactive)
- z-score [4]: 2.02 (inactive)
- z-score [5]: 0.817 (inactive)
- z-score [6]: 1.13 (inactive)
- z-score [7]: 0.0337
- z-score [8]: 0.711 (inactive)
- z-score [9]: 0.842 (inactive)
- z-score [10]: 1.43
- z-score [11]: 1.31
- z-score [12]: 0.453
- z-score [13]: 1.96
- z-score [14]: 0.505
- z-score [15]: -0.0521
- z-score [16]: 0.578
- z-score [17]: 2.21 (inactive)
- z-score [18]: -0.521
- z-score [19]: -0.935
- z-score [20]: -1.12 (inactive)

SMILES: CCN(CC)c1ccc(N2CC=CC34O[C@@H]5C=CCOC(=O)[C@@H]5[C@H]3C(=O)N(CCCCCCO)[C@@H]4C2=O)cc1 (stereo not given in full)
- z-score [1]: 2.74 (inactive)
- composite z-score [2]: 0.176
- z-score [3]: 2.21 (inactive)
- z-score [4]: 0.184 (inactive)
- z-score [5]: 0.404 (inactive)
- z-score [6]: -0.313 (inactive)
- z-score [7]: 0.411
- z-score [8]: -0.262 (inactive)
- z-score [9]: 0.301 (inactive)
- z-score [10]: 1.17
- z-score [11]: -0.705
- z-score [12]: 0.839
- z-score [13]: -0.0976
- z-score [14]: 1.4
- z-score [15]: 0.922
- z-score [16]: 0.554
- z-score [17]: 1.21 (inactive)
- z-score [18]: 0.267
- z-score [19]: -0.72
- z-score [20]: 1.37 (inactive)
